Laboratory results from PubChem BioAssay (NCATS).
Several values for one entry are separate records, joined by “and”; a condition that tells them apart may be missing. Equal values may be shown once. Results filed as inconclusive are left out. The source holds several records for some structures; these can differ, active in one and inactive in another. Activity calls are given as the source filed them. Calls follow the shape of the dose curve; as a rule, active = well fitted curve in the direction sought with a large enough effect; inconclusive = small, poorly fitted or top-dose-only effect, or another doubt; inactive = no such curve, though single readings can be large; an effect the other way counts as inactive or inconclusive.

How the values were obtained:
[1] = P-glycoprotein substrates identified in KB-8-5-11 adenocarcinoma cell line, qHTS therapeutic library screen (AID 1346987); also: nearly all actives have a fitted effect of over 65% in size
How it was run: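 Luminescence from CellTiter-Glo, read 5 min after addition, quantified survival of KB-8-5-11 (P-gp-overexpressing) cells exposed to compounds for 72 h. AC50 was derived from concentration-response curves.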

[2] = NS1 protein of Zika virus - qHTS assay to identify small molecule inhibitors in human HEK 293 cells (AID 1347053); also: nearly all actives have a fitted effect of over 55% in size
How it was run: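 TR-FRET signal from two anti-ZIKV NS1 antibodies quantified NS1 in HEK 293 cells 24 h after MR766 infection at MOI = 0.5; compounds were added 1 h before virus. Uninfected cells and infected cells defined the NS1 normalization range.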

[3] = qHTS of pediatric cancer cell lines to identify multiple opportunities for drug repurposing: Primary screen for TC32 cells (AID 1347089); also: nearly all actives have a fitted effect of over 60% in size
How it was run: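 Luminescent ATP read-out (CellTiter-Glo) of metabolically active TC32 cells after 48 h exposure. Concentration-response curves came from 11-point (MIPE, 0.78 nM–46 µM) or 8-point (NPC, 0.59 nM–46 µM) primary titrations; follow-up used 11 points.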

[4] = qHTS of pediatric cancer cell lines to identify multiple opportunities for drug repurposing: Primary screen for DAOY cells (AID 1347090); also: nearly all actives have a fitted effect of over 55% in size
How it was run: (§1)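 Cell viability, CellTiter-Glo luminescence; 500-1,000 cells/well, 8- or 11-point titration, 48 h compound exposure at 37 degrees C, 5% CO2. Controls: DMSO neutral, bortezomib 2.3 µM final as positive.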

[5] = qHTS of pediatric cancer cell lines to identify multiple opportunities for drug repurposing: Primary screen for A673 cells (AID 1347092); also: nearly all actives have a fitted effect of over 45% in size
How it was run: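 Cell viability of A673 measured by CellTiter-Glo ATP luminescence after 48 hours compound exposure. Dilution series spanned 0.78 nM to 46 µM (MIPE, 11-point) or 0.59 nM to 46 µM (NPC, 8-point); bortezomib 2.3 uM positive control.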

[6] = qHTS of pediatric cancer cell lines to identify multiple opportunities for drug repurposing: Primary screen for SK-N-MC cells (AID 1347093)
How it was run: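 Metabolically active cells were quantified by ATP-dependent luminescence (CellTiter-Glo, 15 min at room temperature) following 48 h treatment. Cells had been plated at 500-1,000 per well and settled for 5 h beforehand.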

[7] = P-glycoprotein substrates identified in KB-3-1 adenocarcinoma cell line, qHTS therapeutic library screen (AID 1346986);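 also: potency is for cytotoxicity meaning loss of cell viability; nearly all actives have a fitted effect of over 60% in size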
How it was run: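 Viability read by CellTiter-Glo after 72 h compound exposure in dose-response of KB-3-1 and KB-8-5-11 (P-gp-high) cells. Hits needed AC50 < 10 uM, >50% maximum response and curve class -1.1 to -2.4. Cherry-picks retested ± tariquidar, including pcDNA/MDR-19 HEK-293 pair.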

[8] = qHTS of pediatric cancer cell lines to identify multiple opportunities for drug repurposing: Primary screen for SJ-GBM2 cells (AID 1347091)
How it was run: as §1

[9] = qHTS of pediatric cancer cell lines to identify multiple opportunities for drug repurposing: Primary screen for BT-37 cells (AID 1347094)
How it was run: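 Plated cells (500-1,000 per well, growth media) were allowed to settle for 5 hours, treated with compound dilutions for 48 hours, then lysed with CellTiter-Glo for 15 min at room temperature before luminescence reading.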

Measured: Potency
Potency is read from the fitted curve at half-maximal effect.

NC(=O)c1cccc2cn(-c3ccc([C@@H]4CCCNC4)cc3)nc12
inactive: [1] | [4]
active: [2] 11.8 µM | [3] 20.8 µM | [5] 1.87 µM | [6] 8.33 µM

CC(=O)Nc1nc(C)c(-c2ccc(Cl)c(S(=O)(=O)NCCO)c2)s1
inactive: [2]
active: [7] 9.2 µM | [4] 5.9 µM | [8] 1.87 µM | [5] 1.87 µM | [6] 0.132 µM | [9] 15.3 µM

O=C(Nc1ncc(-c2cc(C(F)F)nn2-c2c(Cl)cccc2Cl)s1)C1CC1
active: [1] 662 nM and 731 nM | [2] 1.05 µM | [3] 1.31 µM | [8] 0.332 µM | [5] 0.296 µM | [6] 0.296 µM | [9] 0.863 µM

Cc1cc(Nc2ncnc3ccc(-c4ccc(CNCCS(C)(=O)=O)o4)cc23)ccc1Oc1ccn2ncnc2c1
inactive: [1] | [2]
active: [4] 9.35 µM | [8] 5.26 µM | [5] 0.235 µM | [6] 4.18 µM | [9] 6.11 µM

Nc1ncnc2c1c(-c1cccc(OCc3ccccc3)c1)cn2C1CC(CN2CCCC2)C1 (stereo not given)
active: [3] 6.58 µM | [8] 20.9 µM | [5] 18.7 µM | [6] 0.662 µM
inactive: [2] | [4]

Cn1cc(-c2ccncc2)c(-c2ccc(OCc3ccc4ccccc4n3)cc2)n1
active: [1] 20.6 µM | [4] 4.69 µM | [5] 3.72 µM | [6] 9.35 µM
inactive: [2]

CC(=O)Nc1sc2c(c1-c1nc3ccccc3s1)CNC2
inactive: [2]
active: [1] 16.6 µM and 13 µM | [5] 18.7 µM | [9] 15.3 µM

NCC(=O)Nc1ccc(-n2nc(C(F)(F)F)cc2-c2ccc3c(ccc4ccccc43)c2)cc1
active: [1] 14.8 µM and 10.3 µM | [2] 0.0526 µM | [4] 23.5 µM | [5] 23.5 µM | [6] 0.0372 µM | [9] 24.3 µM

COc1cc2c(Nc3ccc(NC(=O)c4ccccc4)cc3)ncnc2cc1OCCCN1CCOCC1
active: [3] 3.7 µM | [8] 5.26 µM | [5] 14.8 µM | [9] 30.6 µM
inactive: [1]

COC(=O)C1=C(C)NC(C)=C(C(=O)OCCN2CCN(C(c3ccccc3)c3ccccc3)CC2)C1c1cccc([N+](=O)[O-])c1 (stereo not given)
20.6 µM (active) and inactive: [1]
active: [6] 6.68 µM

Cc1c(CN2CCN(S(C)(=O)=O)CC2)sc2c(N3CCOCC3)nc(-c3cnc(N)nc3)nc12
active: [1] 41.8 nM and 291 nM | [3] 0.294 µM | [4] 0.118 µM | [8] 0.0469 µM | [5] 0.187 µM | [6] 0.0047 µM | [9] 0.193 µM

Cc1c(C)n(Cc2ccc(-c3ccccc3C(=O)O)cc2)c2ccc(C(=O)N[C@@H](C)c3ccc([N+](=O)[O-])cc3)cc12
inactive: [1] | [2]
active: [4] 0.0296 µM | [8] 23.5 µM | [5] 0.148 µM | [6] 0.0187 µM | [9] 0.968 µM

CCN(CC)CCNC(=O)c1ccc2nc(-c3ccccc3)c(-c3ccc(CN4CCC(n5c(=O)[nH]c6ccccc65)CC4)cc3)nc2c1
active: [1] 3.72 µM | [2] 3.32 µM | [4] 23.5 µM | [8] 16.6 µM | [5] 1.18 µM | [6] 2.64 µM | [9] 10.9 µM

C[C@@H]1COC(Nc2ccc3ncnc(Nc4ccc(OCc5nccs5)c(Cl)c4)c3c2)=N1
inactive: [3]
active: [1] 20.9 µM | [4] 0.935 µM | [8] 23.5 µM | [5] 0.935 µM | [6] 2.35 µM | [9] 24.3 µM

Cc1cc(CN2CCN(c3c(Br)cnc4nc(-c5ccc(N6CCN(C)CC6)cc5)[nH]c34)CC2)no1
active: [1] 0.92 µM | [5] 23.5 µM | [6] 1.18 µM

CCN1CCN(Cc2ccc(-c3cc4c(N[C@H](C)c5ccccc5)ncnc4[nH]3)cc2)CC1
active: [3] 0.117 µM | [4] 0.001 µM | [8] 0.332 µM | [5] 0.001 µM | [6] 0.001 µM | [9] 0.153 µM
inactive: [1]

O=C(CCCCCCC(=O)Nc1ccc([C@H]2O[C@@H](CSc3nc(-c4ccccc4)c(-c4ccccc4)o3)C[C@@H](c3ccc(CO)cc3)O2)cc1)NO
11.8 µM (active) and inactive: [1]
inactive: [2]
active: [4] 11.8 µM | [8] 14.8 µM | [5] 4.69 µM | [6] 8.33 µM | [9] 15.3 µM

COC(=O)Nc1nc2ccc(C(=O)c3ccc(F)cc3)cc2[nH]1
inactive: [3]
active: [1] 418 nM and 1.03 µM | [4] 0.743 µM | [5] 0.59 µM | [6] 0.372 µM

CNC(=O)c1c(F)cccc1Nc1nc(Nc2cc3c(cc2OC)CCN3C(=O)CN(C)C)nc2[nH]ccc12
inactive: [2]
active: [1] 16.6 µM and 18.4 µM | [4] 0.118 µM | [5] 0.0935 µM | [6] 0.0148 µM

Cc1cc(Nc2cc(CN3CCOCC3)c3nc(C)c(Cc4ccc(Cl)cc4F)n3n2)n[nH]1
active: [1] 13.2 µM and 16.4 µM | [8] 23.5 µM | [5] 5.9 µM

CCS(=O)(=O)c1cccc(-c2cc(C(=O)NC3CCN(C)CC3)c(C)c3[nH]c4ncc(C)cc4c23)c1
active: [2] 13.2 µM | [4] 14.8 µM | [8] 0.526 µM | [5] 0.743 µM | [6] 0.187 µM | [9] 3.06 µM
inactive: [1]
